An excerpt weighted towards active compounds, which were near 10% of everything screened.
HPGD inh: inhibitors of human 15-hydroxyprostaglandin dehydrogenase (HPGD). P15428. purified HPGD, NADH fluorescence kinetic, PGE2 substrate. Potency, µM, for inactives: at the highest dose activity change, negative = inhibition, actives largely listed as inhibitors. 4.3% of 150,000 active. AID 894; note: potency is the fitted concentration of half-maximal effect
Target sequence (P15428 whole entry, looked up): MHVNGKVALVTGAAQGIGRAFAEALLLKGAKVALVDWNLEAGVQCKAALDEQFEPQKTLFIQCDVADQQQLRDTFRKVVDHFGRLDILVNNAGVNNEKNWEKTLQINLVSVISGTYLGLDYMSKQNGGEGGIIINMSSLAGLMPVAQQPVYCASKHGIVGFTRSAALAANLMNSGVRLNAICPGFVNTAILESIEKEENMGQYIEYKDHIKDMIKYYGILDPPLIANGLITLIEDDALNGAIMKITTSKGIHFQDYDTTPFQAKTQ
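20 nM HPGD preincubated 15 min at room temperature with compound in 50 mM Tris-HCl pH 8, 0.01% Tween 20. Started with 1 mM NAD+ and 30 uM prostaglandin E2; NADH fluorescence (360/450 nm) read 5 times over 30-s intervals, last minus first.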
Luc counter: blocks Kinase-Glo luciferase, a counter-screen artifact | Q27757 | Kinase-Glo luciferase, ATP luminescence, 8 min | Potency, µM (doses to about 38.3 µM), without a hit: at the highest dose activity change, negative = inhibition, usual class: inhibitors | 0.28% of 200,000 active | AID 1379; active = well fitted inhibition curve with a large enough effect; inconclusive = small, poorly fitted or top-dose-only effect; note: potency is the fitted concentration of half-maximal effect; nearly all actives have a fitted effect of over 60% in size
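Recombinant Kinase-Glo luciferase, 10 uM ATP (linear range), luciferin; imidazole pH 7.2 / KCl / MgCl2 / Tween / BSA buffer; 8 min RT; luminescence.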
IMPase cell inh: IMPase inhibition in cells; P97697; inhibition (IP1 accumulation), % at 46.1 µM; 120,000 tested, under 10 active; CHO-M1 cells, IP1 accumulation, HTRF TR-FRET ratio; AID 901; active = well fitted curve in the direction sought with a large enough effect in the signal ratio, not every such curve was filed as active; inconclusive = small, poorly fitted or top-dose-only effect, or a change in a side signal; inactive = no such curve, though single readings can be large or run the other way; the % refers to the signal ratio;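 note: cells stimulated with carbachol in lithium chloride buffer; plate controls were DMSO basal wells for no effect and reference inhibitor wells for full effect; higher means more IMPase inhibition seen as more IP1 and lower FRET ratio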
Target sequence (P97697 whole entry, looked up): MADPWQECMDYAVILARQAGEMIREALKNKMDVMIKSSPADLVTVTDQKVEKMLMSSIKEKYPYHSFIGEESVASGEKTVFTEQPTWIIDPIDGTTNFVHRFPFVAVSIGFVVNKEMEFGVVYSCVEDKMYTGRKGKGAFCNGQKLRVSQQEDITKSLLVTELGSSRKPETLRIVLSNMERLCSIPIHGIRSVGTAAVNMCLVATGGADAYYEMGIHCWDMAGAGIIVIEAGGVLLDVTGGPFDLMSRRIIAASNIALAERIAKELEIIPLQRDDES
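Elevated IP1 in lysates lowers TR-FRET signal (665/620 ratio and 620 channel reported). Cells were CHO-M1, given carbachol (50 uM as added) plus 50mM LiCl, pH 7.4, 30 min, 37C; compounds titrated up to 46 uM; AC50 by Hill equation.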
PNC inhibitor: perinucleolar compartment assembly inhibition; activity change (PNC), negative = inhibition, % at 10 µM; PC3M PTB-GFP, PNC prevalence imaging, 16 h; hits give low values; 3.1% of 140,000 active;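 active = readout at or below -70, meaning at least 70% loss of cells showing the perinucleolar compartment, a nuclear body marking cancer cells; inconclusive = readout between -30 and a set limit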;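 note: plate controls were DMSO wells for no effect and camptothecin positive control wells for full effect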
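Compounds are pinned in duplicate onto adhered PC3M cells stably expressing GFP-tagged PTB and incubated 16 h at 37 C. Cells are then fixed, nuclei stained with Hoechst, and PNC-positive cells counted.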
ALDH1A1 block: inhibitors of human aldehyde dehydrogenase 1A1. 7.3% of 220,000 active. AID 1030. Potency, µM (titrated, usually from 75.3 µM), without a hit: at the highest dose activity, negative = inhibition, hits mostly inhibitors. Purified ALDH1A1, NADH fluorescence, propionaldehyde substrate;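 note: potency is the fitted concentration of half-maximal effect; plate controls were no enzyme wells and a reference inhibitor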
LMNA splice mod: LMNA splicing modulation. 0.01% of 200,000 active. AID 1487. HeLa LMNA splicing GFP/RFP minigene ratio, 48 h. Potency, µM (series often up to 46.1 µM), for inactives: at the highest dose ratio change, negative = inhibition, most hits filed as inhibitors; active = well fitted inhibition curve with a large enough effect in the signal ratio, with a control signal flat, not every such curve was filed as active; inconclusive = small, poorly fitted or top-dose-only effect, or effect the other way, or a change in a side signal; the % refers to the signal ratio; note: potency is the fitted concentration of half-maximal effect
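S3 HeLa stable clones carrying a lamin A-EGFP splicing minigene plus DsRed2 were seeded at 600 cells/well in Opti-MEM with 2% FBS, pin-dosed and incubated 48 h at 37°C. Acumen cytometry (488 nm) gave the GFP/RFP total-intensity ratio.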
* hit, by the source's call; ! = a repeat was not active; [ ] = another dose, or the depositor's remark. Unless noted, calls come from the whole dose curve; as a rule, active = well fitted inhibition curve with a large enough effect (not every such curve was filed as active); inconclusive = small, poorly fitted or top-dose-only effect, or another doubt; inactive = no such curve, though single readings can be large or run the other way. Unless noted, % is set by controls: 0 for no effect and ±100 for the full control effect.

`Fc1ccc(NC(=S)NCCc2ccccc2)c(F)c1F` gave HPGD inh 25.1µM*, Luc counter 0.6%, IMPase cell inh 0.9, PNC inhibitor -18.5, ALDH1A1 block inconclusive and LMNA splice mod -10.7%.
Screening O=C(O)c1cccc(-n2cccc2/C=C2\NC(=O)N(Cc3ccc(F)cc3)C2=O)c1 returned Luc counter -1.1%, ALDH1A1 block -11.7% and LMNA splice mod -15.5%[46 µM].
c1ccc2c(c1)OCC(c1nnc3n1-c1ccccc1SC3)O2 (stereo not given) was read as HPGD inh 12.6µM*, Luc counter -0.5%, IMPase cell inh -1.6, PNC inhibitor -9.2, ALDH1A1 block inconclusive and LMNA splice mod 14.9%.
`COc1ccc(C2C(C#N)=C(SC)NC3=C2C(=O)CC(C)(C)C3)cc1` (stereo not given) gave HPGD inh -21.9%, Luc counter 7.8%, IMPase cell inh -0.2, PNC inhibitor inconclusive, ALDH1A1 block 14.1µM* and LMNA splice mod 4.0%.
Screening CC(=O)Nc1cc(-c2nn(C)c(=O)c3ccccc23)ccc1N1CCOCC1 returned HPGD inh -15.2%, Luc counter 1.2%, IMPase cell inh 0.1, PNC inhibitor 6.2, ALDH1A1 block inconclusive and LMNA splice mod -11.7%.
Screening O=C(Nc1cc(Cl)ccc1Cl)c1cc(S(=O)(=O)N2CCc3ccccc3C2)ccc1F returned LMNA splice mod 21.1%[46 µM].
For Cc1cccc2nc(-c3cccc(NS(=O)(=O)c4ccccc4)c3)cn12 the results were IMPase cell inh 11.6.
`Nc1cccc2nc3ccccc3cc12` gave HPGD inh inconclusive, Luc counter 1.2%, IMPase cell inh -3.9, PNC inhibitor -113.4*, ALDH1A1 block inconclusive and LMNA splice mod inconclusive.
Screening CCC(C)(C)NC(=O)Cc1ccc(C)cc1 returned HPGD inh 14.1µM*, Luc counter -2.6%, IMPase cell inh -9.8, PNC inhibitor 3.8, ALDH1A1 block -5.5% and LMNA splice mod 8.3%.
Screening COc1cccc(CNC(=O)CCC2CCCN(C(=O)c3ccc(OC)o3)C2)c1 (stereo not given) returned Luc counter -19.2% and ALDH1A1 block 7.94µM*.
CCN1C(=O)/C(=C/C=C2\C=CN(CC)c3ccccc32)SC1=S was read as HPGD inh -14.3%, Luc counter -26.2%, IMPase cell inh 1.6, PNC inhibitor -4.3, ALDH1A1 block inconclusive and LMNA splice mod -11.2%.
Screening O=C(Nc1cnn(Cc2ccc(F)cc2)c1)c1cnccn1 returned HPGD inh -20.8%, Luc counter 2.7%, IMPase cell inh 2.0, PNC inhibitor -129.2*, ALDH1A1 block -5.4% and LMNA splice mod -9.9%.
`C=CCC1(O)C=CCC2C3C4C(OC(C)(C)C)C2C1C34` (stereo not given) gave ALDH1A1 block 16.1%[13.5 µM].
CCOC(=O)Cc1csc(/C(=N/O)C(N)=O)n1 was read as HPGD inh -12.3%, Luc counter 3.3%, IMPase cell inh 2.9, PNC inhibitor -0.2, ALDH1A1 block 28.2µM* and LMNA splice mod inconclusive.
Screening Cc1cccc(N(C)S(=O)(=O)c2ccc3[nH]c(=O)c(=O)[nH]c3c2)c1 returned HPGD inh 14.1µM*, Luc counter -2.9%, IMPase cell inh 8.8, PNC inhibitor 49.4, ALDH1A1 block inconclusive and LMNA splice mod -0.9%.
For Cc1cccc2c(=O)c(C(=O)NCCCN3CCOCC3)c[nH]c12 the results were HPGD inh -8.2%, Luc counter -1.3%, IMPase cell inh -2.2, PNC inhibitor -100.0*, ALDH1A1 block 8.4% and LMNA splice mod -2.1%.
CC(C)NC(=O)CCNC(=O)c1ccc(F)cc1 was read as HPGD inh -5.8%, Luc counter 2.2%, IMPase cell inh 8.3, PNC inhibitor 8.7, ALDH1A1 block 2.82µM* and LMNA splice mod 4.6%.
Screening CCc1cccc(OCCn2ccnc2)c1 returned HPGD inh -23.3%, Luc counter -2.3%, PNC inhibitor -89.7*, ALDH1A1 block inconclusive and LMNA splice mod 5.0%.
Screening C=CCn1c(SCC(=O)c2ccc(OC)cc2)nnc1-c1ccc2c(c1)OCO2 returned HPGD inh -13.6%, Luc counter 12.4%, PNC inhibitor 45.0, ALDH1A1 block -1.3% and LMNA splice mod 3.1%.
Screening COc1ccc(-c2n[nH]c(=S)n2/N=C/C=C\c2ccccc2OC)cc1 returned HPGD inh 0.891µM*, Luc counter 0.3%, IMPase cell inh -1.5, PNC inhibitor -5.3, ALDH1A1 block inconclusive and LMNA splice mod inconclusive.
`COc1ccc(C2=CC(c3cccc(C)c3)n3nnnc3N2)cc1` (stereo not given) gave LMNA splice mod -22.5%[46 µM].
For CC(=O)Nc1ccc(C(=O)/C=C/c2ccco2)cc1 the results were HPGD inh -27.4%, Luc counter -2.7%, IMPase cell inh 5.4, PNC inhibitor 86.4, ALDH1A1 block inconclusive and LMNA splice mod -6.2%.
COc1ccc(NC(=O)C2=C(C)Nc3ncnn3C2c2sccc2C)cc1 (stereo not given) was read as LMNA splice mod 22.7%[46 µM].
For Cc1cccc(N2CCN(C(=O)c3cc(S(=O)(=O)N4CCC(C)CC4)cn3C)CC2)c1C the results were LMNA splice mod -6.0%[46 µM].
`O=c1ccc(Oc2nc(N3CCCCC3)nc(N3CCCCC3)n2)n[nH]1` gave HPGD inh -0.6%, Luc counter -0.2%, IMPase cell inh 2.9, PNC inhibitor -100.0*, ALDH1A1 block inconclusive and LMNA splice mod -1.5%.
Screening COc1c(C2=CC(=O)N(C)C2=O)c2c(n1C)C(=O)c1ccccc1C2=O returned HPGD inh -5.6%, Luc counter -3.7% and ALDH1A1 block -0.1%.
Screening COc1ccc(Cn2ccc3nc(C)c(C(=O)N4CCN(c5cccc(OC)c5)CC4)cc3c2=O)cc1 returned LMNA splice mod -7.4%[46 µM].
Screening Cc1ccc2nc(NCc3ccccc3)[nH]c2c1 returned HPGD inh -0.5%, Luc counter 13.1%, IMPase cell inh 1.0, PNC inhibitor -103.2*, ALDH1A1 block 5.9% and LMNA splice mod inconclusive.
Screening Cc1cccc(N2CCN(C(=O)c3csc4ccccc34)CC2C)c1 (stereo not given) returned HPGD inh -23.1%, Luc counter 1.6%, IMPase cell inh -4.5, PNC inhibitor 35.2, ALDH1A1 block -3.3% and LMNA splice mod inconclusive.

Screening data deposited in PubChem BioAssay by National Center for Advancing Translational Sciences (NCATS).
